# Reference: ChEMBL document CHEMBL3988442, “University of Dundee, Small-Polar-MMV Screening Library” (2021)
# The campaign covered roughly 48,000 compounds. About 13,000 (27%) showed an effect of 50% or more. Some of the results follow.
# System: Wolbachia pipientis
# Experiment: Anti-Wolbachia Cell-Based Screen
# Type: functional
# Design: scale not given: in the data most compounds retested in dose-response had high values
# Details: 5 µM
row,SMILES,Percent Effect
1,CC(C)OCCC(=O)NCCC(=O)N1CCN(c2ccccn2)CC1,105.6%
2,Cc1ccc(NCCNC(=O)c2cc(CC(C)C)n[nH]2)nn1,121%
3,CN(CC(=O)NC(C)(C)C)C(=O)c1cccn1CCc1ccccc1,4.312%
4,N#Cc1cccc(N2CCCC3(C2)CN(c2ncccn2)CCO3)n1.O=C(O)C(F)(F)F (stereo not given),-0.7909%
5,CC(C)Oc1cccc(CNC(Cc2ccsc2)c2nccs2)c1.Cl (stereo not given),94.44%
6,Cc1nc(C)n(CC2CCCCN2CC(=O)N(C)Cc2ccco2)n1 (stereo not given),-3.611%
7,O=C(CCn1cccn1)NCC(c1cccs1)N1CCOCC1 (stereo not given),0.8626%
8,CCc1ccc2c(C3CN(C(C)=O)C3)ncn2c1,-3.623%
9,CN(CC1Cc2ccccc2CN1C)C(=O)CSc1nccn1C (stereo not given),-6.855%
10,CCN(CC(=O)Nc1c(C)nn(C)c1C)CC(O)c1ccc(C)cc1 (stereo not given),2.184%
11,COc1ccc2c(c1)CCN(CCC(=O)NC1CCCCC1)CC2,-10.31%
12,Cc1cc(C(=O)N2CCO[C@H]3[C@H](Oc4ccccn4)CC[C@@H]32)c(C)[nH]1.O=C(O)C(F)(F)F,-3.803%
13,CSc1ccc(NCC(=O)NCC2CC2)cc1F,-20.57%
14,CN(CC(=O)Nc1ccc(Br)cn1)C(=O)Cc1ccc(O)cc1,-6.927%
15,CN(C)CCCNC(=O)c1cc(Cl)ccc1Cl,87.97%
16,Cc1cc(CNC(=O)c2ccc(C(C)N3CCCCC3)o2)[nH]n1 (stereo not given),-3.545%
17,Cc1nn(C)c(N(C)C)c1CNCc1ccc(C(=O)N(C)C)cc1,123.8%
18,CN(Cc1ccc2c(c1)OCCO2)C(=O)NCCc1cnn(C)c1,10.28%
19,CCCNC(=O)Cn1nc(C)c2cnn(C(C)(C)C)c2c1=O,7.954%
20,Cn1cc(-c2c(C#N)c(N)nc3c2CCc2[nH]ccc2-3)cc1C#N,-2.103%
21,Cc1n[nH]cc1CNCC(O)c1ccc(F)c(F)c1.Cl (stereo not given),-9.621%
22,CC(C)c1cc(C(=O)NCC(O)C2CCOCC2)nn1C(C)(C)C (stereo not given),-4.207%
23,Cc1cncc(C(=O)N[C@@H]2CC[C@@H](N3CCOCC3)[C@@H]2O)c1,120%
24,CN1CCc2nc(C3CCCN(S(=O)(=O)N4CCCC4)C3)ncc2C1 (stereo not given),92.03%
25,Cc1nc(-c2ccsc2)ccc1C(=O)NCCC1CCCO1 (stereo not given),-16.18%

row,SMILES,Percent Effect
1,Cl.c1cnc2c(c1)cc([C@H]1CCCO1)n2CCN1CCCC1,88.22%
2,N#CC1COCCN1S(=O)(=O)c1ccc(F)c(Br)c1 (stereo not given),-8.72%
3,O=S(=O)(NCC1(O)CCOc2ccccc21)c1ccccc1F (stereo not given),0%
4,CSCCC(NC(N)=O)C(=O)NCc1ccc(-n2cccn2)cc1 (stereo not given),-16.66%
5,CC(O)CN1CCC(CNCc2cccc(Br)c2)CC1 (stereo not given),7.461%
6,CN(C)C(=O)[C@@H]1CCO[C@@H]2CCN(Cc3ccc4c(c3)OCO4)C[C@@H]21.O=C(O)C(F)(F)F,-16.18%
7,CC(=O)NCC(=O)N1CCN(C)c2ncccc2C1,-12.03%
8,CCOCc1cnc2n1CCN(Cc1scnc1C)C2C.O=C(O)C(F)(F)F (stereo not given),-10.4%
9,CCc1cc(N[C@H](C(N)=O)[C@@H](C)CC)n2nccc2n1,-8.924%
10,Cc1cc(CN(C)C2CCCN(c3cccnn3)C2)on1 (stereo not given),-2.461%
11,O=C(C1CCCC1)N1CCC(c2n[nH]c3nccnc23)CC1,136.1%
12,CC1COCCN1Cc1nc(-c2cccc(C(F)(F)F)c2)no1 (stereo not given),102.5%
13,C=C(C)COc1ccccc1NC(=O)NC1CCOCC1,-8.907%
14,Cc1csc(CCCNC(=O)[C@H]2CNC[C@@H](C(=O)N3CCCC3)C2)n1,5.026%
15,CC(=O)NCc1ccc(C(=O)N2CCCC2c2cnn(C)c2)s1 (stereo not given),110.6%
16,O=C(O)C(F)(F)F.O=C(O)C(F)(F)F.c1cnc(N2CCOC3(CCCN(c4cnccn4)C3)C2)nc1 (stereo not given),-4.65%
17,Cn1ccc2c(C(=O)NCCCS(C)(=O)=O)cccc21,-9.064%
18,CN1CCN(CCCNC(=O)C2CCCCC2)CC1,-13.83%
19,Cc1cc(-c2cnn(CCNC(=O)c3cccnc3)c2C2CC2)on1.Cl,-6.458%
20,Cc1cc(N2CCC(Cc3ccncc3)C2)ncn1 (stereo not given),95.84%
21,Cn1cccc1C(=O)N1CCC2(CCCN2S(C)(=O)=O)CC1,-6.458%
22,Cc1nc2cc(O)nn2c(C)c1CCC(=O)NCc1cc(Br)cs1,111.2%
23,N#Cc1c(Cl)nsc1NCc1ccc(N2CCCC(C(N)=O)C2)cc1 (stereo not given),6.894%
24,CC(C(=O)N1CCN(c2ncccn2)CC1)n1cncn1 (stereo not given),114.6%
25,Cc1nc(CN(C)C(=O)Nc2cccc(COC(C)C)c2C)no1,-7.168%

row,SMILES,Percent Effect
1,CNC(=O)[C@@H](CC(C)C)N1CCC[C@H]1C(=O)N(C)Cc1ccccc1.Cl,3.832%
2,Cc1ccc(NC(=O)N2CCN(Cc3noc(C4CC4)n3)CC2)cc1,4.61%
3,COc1ccc2c(c1)C(C(=O)N(C)CCCc1cnn(C)c1)CC(=O)N2 (stereo not given),-51.57%
4,Cc1noc(C2CCN(Cc3cc(=O)n(C)c(=O)n3C)CC2)n1,2.603%
5,CC(NC(=O)c1cnccn1)c1nnc2ccccn12 (stereo not given),-8.378%
6,CCNC(=O)C(C)NC(=O)Nc1ccccc1SCC (stereo not given),-19.41%
7,O=C(CC1CCCCC1)N1C[C@H]2CC[C@@H]1CN(Cc1cccnc1)C2,-16.08%
8,COCCCN1CCC(c2nc3c([nH]2)CC(C)(C)CNC3=O)C1 (stereo not given),-5.99%
9,O[C@@H]1C[C@@H](c2nc(-c3ccc(OC(F)(F)F)cc3)no2)N(CC2CC2)C1,9.042%
10,Nc1nc(NCCO)cc(N2CCc3c([nH]c4ccccc34)C2)n1,98.87%
11,OC(CN1CCC(c2ccn[nH]2)CC1)c1cccc(F)c1 (stereo not given),-8.538%
12,CC(=O)Nc1cccc2c1ccn2CC(=O)Nc1ncc[nH]1,101.7%
13,Cc1nnc(CN(C)CC2CCCCC2)o1,96.6%
14,Cc1nc(C(NS(=O)(=O)N(C)C)c2ccccc2F)no1 (stereo not given),-14.73%
15,CCC(=O)NC1CCN(c2cccc(CC)c2)CC1,-2.51%
16,O=C(CN1CCCNC1=O)Nc1ccccc1SC(F)(F)F,20.21%
17,COCCCn1cnnc1CNC(=O)c1[nH]c2c(C)cc(C)cc2c1C,0.2132%
18,CCc1csc(CCNC(=O)C2CC(=O)N(C(C)C)C2)n1 (stereo not given),2.498%
19,CCc1cnc2c(c1Nc1ccc(C)c(F)c1)c(=O)n(C)c(=O)n2C,84.08%
20,Cc1noc([C@]23COC[C@H]2CN(S(C)(=O)=O)C3)n1,1.796%
21,COc1cccc(CN2CCN(C(=O)CN3CCOCC3)CC2)n1,-0.8074%
22,CC(C)=CCC1(CO)CCCN(Cc2cnc(N3CCOCC3)nc2)C1 (stereo not given),-21.22%
23,Cn1c(Cn2ccnc2)nnc1C1CCN(Cc2cccnc2N)CC1,-5.827%
24,COCC1CN(C(=O)c2cccc(C)n2)Cc2ncnn2C1 (stereo not given),-6.948%
25,O=C(Cn1ccnc1)N1CCC(n2cc(-c3cccc(Cl)c3)nn2)CC1,2.937%

row,SMILES,Percent Effect
1,c1csc(-c2nnc(CSCCN3CCOCC3)o2)c1,0.2217%
2,CCN(CC)CCNCc1cc(O)c2cc(C)ccc2n1,11.73%
3,Cc1cccc(CN2C[C@@H]3OCCN(S(=O)(=O)N(C)C)[C@@H]3C2)c1.O=C(O)C(F)(F)F,1.609%
4,CC1(C)Cc2nc(C(C)(C)C)ncc2C(NC(=O)Cc2nnn[nH]2)C1 (stereo not given),84.56%
5,CCc1nnsc1C(=O)NC1CCN(CCOc2ccc(Br)cc2)CC1,-5.495%
6,Cc1cnc(C(=O)N2CCOCC2c2ccccc2)cn1 (stereo not given),87.18%
7,COc1ccc(C(=O)NC2CC2)c(OC2CCN(CCCSC)CC2)c1,-3.444%
8,O=C(NCc1ccc2[nH]c(=O)[nH]c2c1)c1ccc(CN2CCCC2)o1,-9.598%
9,Cc1c(C2N3C[C@]4(C(C)C)CN2C[C@](C(C)C)(C3)C4=O)[nH]c(=O)[nH]c1=O (stereo not given in full),123.1%
10,CCC(C)(NCC(=O)NC(=O)NC)c1nc(C)cs1 (stereo not given),-8.328%
11,COC(=O)c1ccc(Cn2nc(C)cc2C)c(F)c1,-8.514%
12,CCc1nccn1CC(=O)N1C[C@H]2CC[C@@H]1CN(C(=O)N(C)C)C2,6.839%
13,CC1CN(C(=O)c2ccnc(OCCN(C)C)c2)c2ccccc21 (stereo not given),5.142%
14,Cc1[nH]c2ccccc2c1-c1ccnc(N[C@@H](C)CO)n1,114.9%
15,O=C(O)C(F)(F)F.O=C(c1cscn1)N1CCC2(CN(Cc3nccs3)C2)C1,5.214%
16,Cc1nn(CN(Cc2ccsc2)C2CC2)c(=O)c2noc(C)c12,0.1409%
17,N#Cc1cc(NC(=O)c2cscn2)ccc1N1CCC(O)CC1,-15.52%
18,CN(C)C[C@H]1O[C@H](Cc2cc(-c3ccccn3)on2)CC[C@@H]1O,-5.695%
19,COCCN1CCCC(c2ncc(C(=O)N3CCOCC3)c(C)n2)C1 (stereo not given),169%
20,COc1ccc(CCN2CC(c3nc(CSC)no3)CCC2=O)cc1 (stereo not given),-1.637%
21,COCC1CN(C(=O)COc2ccccc2)Cc2cn(C)nc21.O=C(O)C(F)(F)F (stereo not given),-8.714%
22,CN1CCCC1CCNC(=O)Nc1ccccc1 (stereo not given),124.8%
23,O=C1CCN(C(=O)C2(c3ccc(F)cc3)CCCCC2)CCN1,-15.47%
24,COC(=O)c1ccc(N2CCN(C(=O)c3cc(C)on3)C(C)C2)cc1 (stereo not given),-4.868%
25,COCC1CC2(CCN(C(=O)c3occc3C)CC2)CO1 (stereo not given),-1.906%
